IL-1B inflam inh: qHTS for Inhibitors of Inflammasome Signaling: IL-1-beta AlphaLISA Primary Screen; THP-1 LPS/ATP IL-1B secretion, AlphaLISA, 16 h; hits give low values; hit rate 4.7% among 360,000; activity change, % at 57.5 µM; in the data active = activity change below about -50%; inconclusive = mostly about -30% to -49%
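THP-1 cells pretreated 1 hr with compounds (up to 57.5 uM final), then stimulated with LPS (250 ng/mL final) plus ATP (1.25 mM final); secreted IL-1B measured by AlphaLISA after 16 hr, decreased signal indicating inhibition.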
HT1080 IDH1KD tx: qHTS for induction of synthetic lethality in tumor cells producing 2HG: qHTS for the HT-1080-IDH1KD cell line | hit rate 2% among 360,000 | AID 686971, 2013 | HT-1080 IDH1 knockdown viability, ATP luminescence, 48 h | Potency, µM (series often up to 46.1 µM), without a hit: at the top dose activity, negative = toxicity, usual class: cytotoxic;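 also: potency is read from the fitted curve at half-maximal effect; 0% = DMSO wells and -100% = cell-free medium wells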
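HT-1080-IDH1KD cells (IDH1 knocked down), 750/well in RPMI with 5% FBS, treated with compound 48 h at 37 degrees C. Viability by CellTiter-Glo luminescence, normalised to DMSO and no-cell wells; concentration-response curves classed.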
HT1080NT lethal: qHTS for induction of synthetic lethality in tumor cells producing 2HG: qHTS for the HT-1080-NT fibrosarcoma cell line; HT-1080-NT fibrosarcoma viability, CellTiter-Glo ATP luminescence, 48 h; hit rate 1.6% among 360,000; Potency, µM (series often up to 46.1 µM), for inactives: at the top dose activity, negative = less viability, most hits filed as cytotoxic;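 also: NT is the 2HG producing partner of a matched IDH1 knockdown line; potency is read from the fitted curve at half-maximal effect; 0% = DMSO-treated cells and -100% = media-only wells without cells; nearly all actives have a fitted effect of over 55% in size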
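HT-1080-NT fibrosarcoma cells (2HG-overproducing), 750 cells/well in RPMI with 5% FBS, dosed after 2 h and incubated 48 h at 37C. CellTiter-Glo luminescence normalized to DMSO and no-cell wells; concentration-response curves fitted and classed.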
DT40 TDP1 CPT: qHTS for Inhibitors of human tyrosyl-DNA phosphodiesterase 1 (TDP1): qHTS in cells in presence of CPT | chicken DT40 Tdp1-/-;hTDP1 cells + 20 nM CPT, ATP luminescence, 48 h | Potency, µM (highest dose often 46.2 µM), for the others: top-dose activity change, negative = growth inhibition, most hits filed as inhibitors | hit rate 12% among 420,000; also: potency is read from the fitted curve at half-maximal effect; nearly all actives have a fitted effect of over 55% in size
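Chicken DT40 Tdp1-/- cells stably complemented with human TDP1 were seeded at 400 cells/well in medium containing 20 nM camptothecin, exposed to pin-transferred compounds, and grown at 37 °C for at least 48 hr. Viability was read as ATP luminescence.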
DT40 TDP1 no CPT: qHTS for Inhibitors of human tyrosyl-DNA phosphodiesterase 1 (TDP1): qHTS in cells in absence of CPT. DT40 Tdp1-/- hTDP1 cells, no CPT, ATP luminescence, 48 h. Potency, µM (series often up to 46.2 µM), without a hit: top-dose activity change, negative = growth inhibition, most hits filed as inhibitors. hit rate 15% among 420,000; also: potency is read from the fitted curve at half-maximal effect; nearly all actives have a fitted effect of over 55% in size
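Growth kinetics read by CellTiter-Glo luminescence after ≥48 hr at 37 °C. Cells: DT40 Tdp1-/- stably carrying human TDP1, 400 per well, compound exposure in the absence of CPT (DMSO vehicle).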
ELG1 DNA repair: qHTS screen for small molecules that inhibit ELG1-dependent DNA repair in human embryonic kidney (HEK293T) cells expressing luciferase-tagged ELG1; AID 504467, 2011; hit rate 2.3% among 330,000; Potency, µM (doses to about 46.1 µM), for inactives: at the highest dose activity change, negative = inhibition, hits mostly inhibitors; HEK293T ELG1-luciferase reporter, luminescence, 16 h; DNA damage induced by 5-fluorouridine; also: potency is read from the fitted curve at half-maximal effect; nearly all actives have a fitted effect of over 55% in size
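Reporter activity after DNA damage by 5-fluorouridine is monitored. Compound-treated cells incubate 16 hr at 37 °C, then ONE-Glo is added for 30 min before luminescence reading.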
Active calls of the source: *. Most compounds without a hit are left out; they make up all but 19% or so of the library. Unless noted, calls follow the shape of the dose curve; as a rule, active = well fitted curve in the direction sought with a large enough effect; inconclusive = small, poorly fitted or top-dose-only effect, or another doubt; inactive = no such curve, though single readings can be large; an effect the other way counts as inactive or inconclusive. Unless noted, % is scaled to controls: 0 for no effect and ±100 for the full control effect.

Screening COc1cccc(C(=O)NCCSc2c(-c3ccc(F)cc3)[nH]c3ccccc23)c1OC returned DT40 TDP1 CPT 16µM* and DT40 TDP1 no CPT 13µM*.
For CCC1CCCCN1CCCNC(=O)c1ccc(CS(=O)(=O)c2ccc(Br)cc2)o1 (stereo unspecified) the results were IL-1B inflam inh -4, HT1080 IDH1KD tx 1%, HT1080NT lethal 6%, DT40 TDP1 CPT -10%, DT40 TDP1 no CPT inconclusive and ELG1 DNA repair 0%.
`COc1ccc(N2CCN(Cc3nc4c(c(=O)[nH]c(=O)n4C)n3Cc3ccc(C)cc3)CC2)cc1` gave DT40 TDP1 CPT -2% and DT40 TDP1 no CPT inconclusive.
`C=Cc1ccc(Cn2c(C(=O)O)c(CNCc3ccc(F)cc3)c3ccc(C)cc32)cc1` gave DT40 TDP1 CPT 21µM* and DT40 TDP1 no CPT 23µM*.
CC(C)Cc1ccc(CN2CCCC(NC(=O)c3cnc4ccccn4c3=O)C2)cc1 (stereo unspecified) was read as IL-1B inflam inh 20, HT1080 IDH1KD tx -7%, HT1080NT lethal -11%, DT40 TDP1 CPT 23µM* and DT40 TDP1 no CPT 23µM*.
COc1ccc2c(c1)c(CCNNC(=O)C(C)(C)C)c(C)n2C(=O)c1ccc(Cl)cc1 was read as IL-1B inflam inh inconclusive, HT1080 IDH1KD tx -7%, HT1080NT lethal 7%, DT40 TDP1 CPT 23µM* and DT40 TDP1 no CPT 16µM*.
Cc1[nH]nc2c1C(c1ccc(F)cc1)C(C#N)=C(N)O2 (stereo unspecified) was read as IL-1B inflam inh -28, HT1080 IDH1KD tx 16%, HT1080NT lethal -1%, DT40 TDP1 CPT -1%, DT40 TDP1 no CPT 3% and ELG1 DNA repair 7%.
Cc1nn(C2CCS(=O)(=O)C2)c2nc(C3CC3)cc(C(=O)Nc3cccc(C#N)c3)c12 (stereo unspecified) was read as IL-1B inflam inh inconclusive, HT1080 IDH1KD tx -18%, HT1080NT lethal -18%, DT40 TDP1 CPT inconclusive, DT40 TDP1 no CPT inconclusive and ELG1 DNA repair -19%.
Screening CCN(CCCNC(=O)CN(C)S(=O)(=O)c1cccc2nsnc12)c1cccc(C)c1 returned IL-1B inflam inh inconclusive, HT1080 IDH1KD tx -13%, HT1080NT lethal -11%, DT40 TDP1 CPT inconclusive, DT40 TDP1 no CPT inconclusive and ELG1 DNA repair inconclusive.
For CC(C)c1ccc(/C=C2\SC(=O)N(CC(=O)NCCCn3ccnc3)C2=O)cc1 the results were IL-1B inflam inh -1, HT1080 IDH1KD tx 0%, HT1080NT lethal -18%, DT40 TDP1 CPT inconclusive, DT40 TDP1 no CPT 15µM* and ELG1 DNA repair inconclusive.
Screening O=C(COC(=O)c1ccccc1Cl)NCCC1=CCCCC1 returned IL-1B inflam inh 1, HT1080 IDH1KD tx 7%, HT1080NT lethal 6%, DT40 TDP1 CPT -5%, DT40 TDP1 no CPT inconclusive and ELG1 DNA repair inconclusive.
`COCCn1c(C)cc(C(=O)COC(=O)c2ccccc2Br)c1C` gave IL-1B inflam inh 12, HT1080 IDH1KD tx -6%, HT1080NT lethal -3%, DT40 TDP1 CPT -19%, DT40 TDP1 no CPT inconclusive and ELG1 DNA repair inconclusive.
CCCCNC(=O)c1cn(-c2ccc(OCC)cc2)c(=O)c2cc(OC)c(OC)cc12 was read as IL-1B inflam inh 32, HT1080 IDH1KD tx 7%, HT1080NT lethal 0%, DT40 TDP1 CPT inconclusive, DT40 TDP1 no CPT inconclusive and ELG1 DNA repair 23µM*.
Screening COc1cc2c(cc1OC)C(c1ccccc1)N(C(=O)c1cccc(S(C)(=O)=O)c1)CC2 (stereo unspecified) returned IL-1B inflam inh -18, HT1080 IDH1KD tx 0%, HT1080NT lethal -14%, DT40 TDP1 CPT -2%, DT40 TDP1 no CPT inconclusive and ELG1 DNA repair -4%.
For CCC1(c2ccccc2)NC(=O)N(CC(=O)NNC(=O)COc2ccc(Cl)cc2C)C1=O (stereo unspecified) the results were IL-1B inflam inh -10, HT1080 IDH1KD tx -16%, HT1080NT lethal -1%, DT40 TDP1 CPT 2%, DT40 TDP1 no CPT 6% and ELG1 DNA repair 4%.
Screening CCCCNc1c(-c2ccc(OC)c(SC3CCCCC3)c2)nc2ccc(Cl)cn12 returned IL-1B inflam inh -27, HT1080 IDH1KD tx -3%, HT1080NT lethal 10%, DT40 TDP1 CPT 21µM*, DT40 TDP1 no CPT 23µM* and ELG1 DNA repair -23%.
Screening Cc1occc1C(=O)N/N=C/C(Br)=C/c1ccccc1 returned IL-1B inflam inh -78*, HT1080 IDH1KD tx -30%, HT1080NT lethal -12%, DT40 TDP1 CPT 9.2µM*, DT40 TDP1 no CPT 12µM* and ELG1 DNA repair inconclusive.
Screening COc1ccc(C(=O)Nc2nnc(CCS(=O)(=O)c3ccc(C)cc3)s2)cc1 returned IL-1B inflam inh 10, HT1080 IDH1KD tx 18%, HT1080NT lethal 16%, DT40 TDP1 CPT -9%, DT40 TDP1 no CPT -17% and ELG1 DNA repair -6%.
Screening CC1(C)Cc2c(cnn2-c2ccccc2)C(=O)/C1=N\NC(=O)c1ccncc1 returned IL-1B inflam inh 15, HT1080 IDH1KD tx -7%, HT1080NT lethal -9%, DT40 TDP1 CPT 18µM* and DT40 TDP1 no CPT inconclusive.
For CC(=O)Nc1cccc(NC(=O)CSc2nc3c(c(=O)n(C)c(=O)n3C)n2C)c1 the results were IL-1B inflam inh 88, HT1080 IDH1KD tx 1%, HT1080NT lethal -1%, DT40 TDP1 CPT 9%, DT40 TDP1 no CPT -1% and ELG1 DNA repair inconclusive.
Screening CN(C)S(=O)(=O)c1cccc(NC(=O)CSc2ncnc3ccccc23)c1 returned IL-1B inflam inh -100*, HT1080 IDH1KD tx -11%, HT1080NT lethal -3%, DT40 TDP1 CPT 21µM*, DT40 TDP1 no CPT 18µM* and ELG1 DNA repair inconclusive.
For Cc1nc2scc(-c3ccc(C(C)C)cc3)c2c(=O)n1N the results were IL-1B inflam inh 37, HT1080 IDH1KD tx -28%, HT1080NT lethal -15%, DT40 TDP1 CPT inconclusive, DT40 TDP1 no CPT inconclusive and ELG1 DNA repair inconclusive.
For COc1ccc2c(CNCc3ccc(C)o3)c(C(=O)O)n(Cc3ccccc3)c2c1 the results were DT40 TDP1 CPT -27% and DT40 TDP1 no CPT inconclusive.
Screening COc1cc(SC)ccc1C(=O)N1CCN(c2ccc(O)cc2)CC1 returned IL-1B inflam inh 24, HT1080 IDH1KD tx -3%, HT1080NT lethal 0%, DT40 TDP1 CPT inconclusive, DT40 TDP1 no CPT 9.2µM* and ELG1 DNA repair 21µM*.

Screening data as filed in PubChem.
